Test [1] can be described thus: small molecules captured by biotinylated probe aFSTL3 – biochemical, small-molecule microarray, fluorescence 635/667, stem cell growth factor project, primary screen (AID 1064).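 Note: measures binding of the biotinylated anti-FSTL3 antibody to printed compounds.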 The conditions noted are these: higher = more signal.
A short description of test [2]: binders from COS7 lysate, DM2A8 probe, primary screen, torsin A project, cell lysate, small-molecule microarray, fluorescence 635/667 (AID 1065). To be noted: higher = more signal, COS7 lysate expressing mutant human TOR1A.
Test [3] is described as follows: small molecules captured by biotinylated probe aFGF2 – biochemical, small-molecule microarray, fluorescence 635/667, stem cell growth factor project, primary screen (AID 1067).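 Note: measures binding of biotinylated aFGF2 protein to printed compounds on slides; z-score merges feature fluorescence and signal-to-noise across triplicate slides.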 The conditions noted are these: higher = more signal.
The nature of test [4]: small molecules captured by biotinylated probe aFGF10 – biochemical, small-molecule microarray, fluorescence 635/667, stem cell growth factor project, primary screen (AID 1071).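 Note: score merges 667 nm spot intensity and signal to noise from triplicate slides.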 To be noted: higher = more signal.
In test [5] the target is Neurogenic locus notch homolog protein 2 (Homo sapiens) (UniProt Q04721). Description: small molecules binding Notch2 protein – biochemical, small-molecule microarray, 635 nm fluorescence, stem cell growth factors, primary screen (AID 1073). To be noted: higher = more signal.
Test [6] has as its target Pro-neuregulin-1, membrane-bound isoform (Homo sapiens) (UniProt Q02297). Description: small molecules binding neuregulin-1 protein – biochemical, small-molecule microarray, fluorescence 635/667, psychiatric disease protein project, primary screen (AID 1075).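 Note: score combines 667 nm spot fluorescence with signal to noise.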 The conditions noted are these: NRG1 binding, 635 nm fluorescence, higher = more signal.
Test [7] has as its system Neuregulin-1 EGF-like domain. Kind of test: small molecules binding NRG1 EGF domain – biochemical, small-molecule microarray, 635 nm fluorescence, primary screen (AID 1081).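 Note: binding of the protein to compounds printed on small-molecule microarray slides.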 To be noted: higher = more signal.
Test [8] in a line: FRG1 expression reporter modulators in myotubes – cell-based, C2C12 myotubes, firefly/Renilla luciferase, luminescence, FRG1 inhibition for FSHD, primary screen (AID 1084). The conditions noted are these: FRG1 promoter luciferase, higher = more signal, called active from +8 up or from −8 down.
Test [9] in a line: small molecules captured by biotinylated probe aFST – biochemical, small-molecule microarray, fluorescence 635/667, stem cell growth factor project, primary screen (AID 1086).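 Note: score merges 667 nm fluorescence with signal-to-noise of each printed compound spot.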 To be noted: higher = more signal.
Test [10] is described as follows: binders of probe aHhip on microarray, primary screen, stem cell growth factor project, biochemical, small-molecule microarray, fluorescence 635/667 (AID 1087).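 Note: score merges spot fluorescence at 667nm with spot signal to noise ratio.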 To be noted: higher = more signal.
Test [11] concerns PRMT1 (protein arginine N-methyltransferase 1). Kind of test: small molecules binding arginine methyltransferase PRMT1 – biochemical, small-molecule microarray, 635 nm fluorescence, primary screen (AID 1088).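 Note: binding of Prmt1 protein to compounds spotted on small-molecule microarray slides.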 To be noted: higher = more signal.
Test [12] in a line: growth effects on S. cerevisiae YJM789 – YJM789 clinical isolate, OD600, 24 h, basal, primary screen (AID 1089).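 Note: growth of clinical yeast isolate S. cerevisiae YJM 789 seeded 1000 cells per well; test concentration not given here.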 To be noted: higher = more signal, called active from +8 up or from −8 down.
The nature of test [13]: S. pombe growth modifiers, basal conditions – strain 972, OD600, 24 h, no modulator, primary screen (AID 1090).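 Note: basal condition with compound alone and no growth modifier present; test concentration not given here.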 To be noted: S. pombe 972 growth, higher = more signal, called active from +8 up or from −8 down.
The nature of test [14]: budding yeast growth modifiers under rapamycin – strain BY4716, OD600, 96 h, primary screen (AID 1091). Note: test concentration not given here. The conditions noted are these: S. cerevisiae BY4716 + rapamycin, higher = more signal, called active from +8 up or from −8 down.
The target in test [15] is Torsin-1A-interacting protein 2 (Homo sapiens) (UniProt Q8NFQ8). Kind of test: small molecules binding lysate-expressed LULL1 – cell lysate, human LULL1 lysate, 635/667 nm fluorescence, primary screen (AID 1092).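 Note: probe is lysate of COS7 cells overexpressing human LULL1; score merges per-feature 667 nm fluorescence with signal-to-noise.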 The conditions noted are these: small-molecule microarray, hLULL1 lysate binding, 635 nm fluorescence; higher = more signal.
Test [16] can be described thus: optical density change of DRC41 E. coli – strain DRC41, OD650, 24 h, E. coli filamentation project, primary screen (AID 1093).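 Note: MC1000 strain lacking acrAB efflux and sulA so SOS filamentation is blocked; test concentration not given here.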 The conditions noted are these: E. coli DRC41 growth, higher = more signal, called active from +8 up or from −8 down.
The nature of test [17]: probe aLefty2 binding to arrayed compounds – biochemical, biotinylated probe, 635/667 nm fluorescence, primary screen (AID 1094).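 Note: score merges spot fluorescence near 667 nm with spot signal-to-noise ratio.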 The conditions noted are these: small-molecule microarray, higher = more signal.
For test [18], the system named is Noggin (protein binding on small-molecule microarray). Kind of test: small molecules binding Noggin protein – biochemical, 635/667 nm fluorescence, primary screen (AID 1095).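 Note: score merges 667 nm feature fluorescence with signal to noise over triplicate slides.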 The conditions noted are these: 635 nm fluorescence, higher = more signal.
The target in test [19] is Neurogenic locus notch homolog protein 3 (Homo sapiens) (UniProt Q9UM47). Description: small molecules binding NOTCH3 protein – biochemical, 635/667 nm fluorescence, primary screen (AID 1096). To be noted: small-molecule microarray, 635 nm fluorescence, higher = more signal.
A short description of test [20]: probe aEGFR binding to arrayed compounds – biochemical, biotinylated probe, 635/667 nm fluorescence, primary screen (AID 1097).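 Note: probe is a biotinylated anti-EGFR antibody binding compounds printed on slides; score combines fluorescence near 667 nm and signal to noise of each spot.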 To be noted: small-molecule microarray, higher = more signal.

Activity calls are given as the source filed them.

Chain of Neurogenic locus notch homolog protein 3 (Homo sapiens) (Q9UM47 whole entry, looked up): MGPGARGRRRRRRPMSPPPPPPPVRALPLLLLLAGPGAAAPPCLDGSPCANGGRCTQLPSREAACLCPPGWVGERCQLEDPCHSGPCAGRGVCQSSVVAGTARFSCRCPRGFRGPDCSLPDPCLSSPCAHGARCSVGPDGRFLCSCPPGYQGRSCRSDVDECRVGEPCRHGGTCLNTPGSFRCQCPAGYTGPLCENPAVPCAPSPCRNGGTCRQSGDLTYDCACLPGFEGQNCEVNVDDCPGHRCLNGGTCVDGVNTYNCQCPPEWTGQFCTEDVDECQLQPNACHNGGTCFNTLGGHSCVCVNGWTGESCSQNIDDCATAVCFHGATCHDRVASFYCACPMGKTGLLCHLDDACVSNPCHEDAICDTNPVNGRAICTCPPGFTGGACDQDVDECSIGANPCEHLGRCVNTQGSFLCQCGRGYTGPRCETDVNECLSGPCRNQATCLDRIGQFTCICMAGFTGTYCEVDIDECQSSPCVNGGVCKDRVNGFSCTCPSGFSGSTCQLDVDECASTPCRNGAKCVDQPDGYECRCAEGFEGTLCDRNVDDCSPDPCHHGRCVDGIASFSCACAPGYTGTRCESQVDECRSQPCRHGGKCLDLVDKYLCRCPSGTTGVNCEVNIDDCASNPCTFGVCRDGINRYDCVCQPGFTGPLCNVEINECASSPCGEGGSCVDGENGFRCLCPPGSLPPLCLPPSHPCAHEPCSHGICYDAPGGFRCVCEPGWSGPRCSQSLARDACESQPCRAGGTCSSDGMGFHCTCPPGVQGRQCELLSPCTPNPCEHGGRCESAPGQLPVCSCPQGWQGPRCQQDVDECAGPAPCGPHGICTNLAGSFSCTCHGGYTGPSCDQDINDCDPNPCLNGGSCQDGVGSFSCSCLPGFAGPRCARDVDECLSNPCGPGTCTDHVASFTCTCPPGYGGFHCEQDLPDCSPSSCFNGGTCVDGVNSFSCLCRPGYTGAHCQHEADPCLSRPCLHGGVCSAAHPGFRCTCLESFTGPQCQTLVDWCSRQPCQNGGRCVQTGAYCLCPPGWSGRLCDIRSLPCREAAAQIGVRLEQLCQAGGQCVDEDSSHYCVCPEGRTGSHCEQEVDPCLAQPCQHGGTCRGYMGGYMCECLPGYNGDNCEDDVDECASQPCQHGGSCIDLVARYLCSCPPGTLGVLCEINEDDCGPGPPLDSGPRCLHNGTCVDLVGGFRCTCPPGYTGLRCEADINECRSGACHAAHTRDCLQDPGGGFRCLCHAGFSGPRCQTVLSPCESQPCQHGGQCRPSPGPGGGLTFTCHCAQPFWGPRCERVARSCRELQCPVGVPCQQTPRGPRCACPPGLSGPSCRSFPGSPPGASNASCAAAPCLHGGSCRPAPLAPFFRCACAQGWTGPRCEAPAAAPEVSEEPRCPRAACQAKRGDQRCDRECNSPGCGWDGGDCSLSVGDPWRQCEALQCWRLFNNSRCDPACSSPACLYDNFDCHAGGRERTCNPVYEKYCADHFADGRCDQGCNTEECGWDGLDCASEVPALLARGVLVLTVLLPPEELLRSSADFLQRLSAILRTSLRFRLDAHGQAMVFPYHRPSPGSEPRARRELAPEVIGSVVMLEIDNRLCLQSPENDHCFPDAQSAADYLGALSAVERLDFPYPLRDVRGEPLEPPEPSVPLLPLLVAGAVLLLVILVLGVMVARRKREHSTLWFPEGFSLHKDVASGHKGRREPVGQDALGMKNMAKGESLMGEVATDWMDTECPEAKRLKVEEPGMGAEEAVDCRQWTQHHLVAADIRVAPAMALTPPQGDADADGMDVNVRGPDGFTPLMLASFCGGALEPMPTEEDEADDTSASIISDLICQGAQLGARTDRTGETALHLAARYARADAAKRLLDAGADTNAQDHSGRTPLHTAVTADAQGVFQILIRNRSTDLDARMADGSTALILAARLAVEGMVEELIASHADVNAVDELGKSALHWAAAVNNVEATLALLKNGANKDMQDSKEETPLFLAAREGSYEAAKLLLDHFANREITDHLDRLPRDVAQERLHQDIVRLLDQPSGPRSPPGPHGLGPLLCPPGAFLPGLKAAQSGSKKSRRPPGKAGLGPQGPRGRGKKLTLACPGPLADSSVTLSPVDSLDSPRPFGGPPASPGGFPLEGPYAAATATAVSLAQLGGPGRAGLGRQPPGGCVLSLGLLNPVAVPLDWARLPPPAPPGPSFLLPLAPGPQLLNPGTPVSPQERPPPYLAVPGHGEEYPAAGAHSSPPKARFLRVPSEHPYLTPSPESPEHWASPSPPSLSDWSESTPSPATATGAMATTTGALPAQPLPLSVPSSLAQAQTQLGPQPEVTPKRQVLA
Chain of Pro-neuregulin-1, membrane-bound isoform (Homo sapiens) (Q02297 whole entry, looked up, the tested form may be a part, canonical isoform): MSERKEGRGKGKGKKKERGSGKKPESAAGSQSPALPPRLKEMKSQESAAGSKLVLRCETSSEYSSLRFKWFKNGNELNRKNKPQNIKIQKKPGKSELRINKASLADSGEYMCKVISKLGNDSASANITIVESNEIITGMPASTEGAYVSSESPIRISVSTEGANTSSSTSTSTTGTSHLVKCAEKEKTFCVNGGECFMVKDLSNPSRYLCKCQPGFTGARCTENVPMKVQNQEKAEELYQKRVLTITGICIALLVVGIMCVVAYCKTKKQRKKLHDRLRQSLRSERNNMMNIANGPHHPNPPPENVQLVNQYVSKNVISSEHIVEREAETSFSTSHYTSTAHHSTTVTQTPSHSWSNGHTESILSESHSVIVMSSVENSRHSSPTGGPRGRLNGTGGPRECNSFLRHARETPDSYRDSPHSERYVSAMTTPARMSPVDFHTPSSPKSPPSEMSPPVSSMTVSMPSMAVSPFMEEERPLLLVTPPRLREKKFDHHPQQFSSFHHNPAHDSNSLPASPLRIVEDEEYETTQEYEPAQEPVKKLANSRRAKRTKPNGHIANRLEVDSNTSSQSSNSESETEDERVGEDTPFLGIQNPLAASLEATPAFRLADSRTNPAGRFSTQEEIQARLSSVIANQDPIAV
Chain of Torsin-1A-interacting protein 2 (Homo sapiens) (Q8NFQ8 whole entry, looked up): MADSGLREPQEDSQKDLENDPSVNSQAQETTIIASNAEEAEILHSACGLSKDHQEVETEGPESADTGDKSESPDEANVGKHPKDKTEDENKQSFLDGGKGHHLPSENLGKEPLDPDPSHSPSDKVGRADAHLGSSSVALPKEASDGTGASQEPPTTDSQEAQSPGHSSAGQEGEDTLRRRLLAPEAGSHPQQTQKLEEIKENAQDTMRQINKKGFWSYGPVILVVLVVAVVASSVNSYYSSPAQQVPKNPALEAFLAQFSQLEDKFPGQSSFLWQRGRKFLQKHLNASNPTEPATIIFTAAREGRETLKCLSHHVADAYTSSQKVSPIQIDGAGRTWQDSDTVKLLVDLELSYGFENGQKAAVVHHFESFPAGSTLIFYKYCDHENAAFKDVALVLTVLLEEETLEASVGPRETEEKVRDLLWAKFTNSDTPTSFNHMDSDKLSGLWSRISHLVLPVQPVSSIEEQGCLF

`COC(=O)[C@@]1(Cc2ccc(F)cc2)[C@H]2c3cc(C(=O)N4CCCC4)n(CCc4ccc(O)c(O)c4)c3C[C@H]2CN1C(=O)c1ccccc1`: the composite z-score is 1.41 in test [1]; 0.109 in [2]; 0.57 in test [3]; 0.146 in test [4]; 1.38 in test [5]; 2.3 in test [6]. Besides, the composite z-score in test [7] is 1.29; in test [9], 1.05; in [10], 2.44; in [11], -0.522; in [15], 3.22; in test [17], 1.17. Moreover, the composite z-score in test [18] is -0.97; in test [19] it was -1.04; in test [20] it was 0.978. For the same compound, the z-score in [8] was 0.332 (inactive); in [12] it was 1.34 (inactive); in [13], 1.16 (inactive); in [14], 1.96 (inactive); in test [16], -0.469 (inactive).
For the compound `CC(C)(C)OC(=O)CC[C@]1(C(=O)NCC(O)CO)N=C(c2ccc(OCCCO)cc2)O[C@H]1c1ccccc1` (stereo not given in full), the composite z-score in test [1] is 1.07; in [2], 1.58; in [3] it was -0.0099; in [4], 0.391; in test [5], 0.493; in test [6], 0.866. For the same compound, the composite z-score in test [7] was 1.33; in test [9], 0.36; in test [10], -0.323; in [11] it was -0.362; in [15], 3.45; in test [17], 0.0424. For the same compound, the results for the composite z-score in [18], in test [19] and in [20] were -0.837, -0.89 and 0.109, respectively. In addition, the z-score in [8] is 0.974 (inactive); in [12] it was -0.866 (inactive); in test [13] it was -0.956 (inactive); in [14] it was -0.744 (inactive); in test [16] it was 1.91 (inactive).
As to `C=CCC(OC(C)=O)[C@@H]1[C@@H](N(Cc2cc3ccccc3o2)C(=O)Cc2ccc(F)cc2)c2cc(OCCCO)ccc2N1C(=O)c1ccc2ccccc2c1` (stereo not given in full), the composite z-score is -0.0245 in test [1]; -0.186 in [2]; -0.116 in test [3]; -0.121 in test [4]; -0.367 in test [5]; -0.32 in test [6]. Moreover, the composite z-score in test [7] is -0.432; in test [9], 0.45; in test [10], -0.0994; in [11] it was -0.381; in [15], -0.383; in test [17], -0.0708. The composite z-score in test [18] was 0.437; in [19] it was -0.44; in test [20], -0.112. In addition, the z-score in test [8] is -1.92 (inactive); in [12], -0.313 (inactive); in test [13], 0.716 (inactive); in test [14] it was -0.538 (inactive); in test [16] it was -1.07 (inactive).
For `COCCOC(=O)N1C(=O)[C@@]2(c3ccccc31)[C@H](C(=O)N1CCN(c3ncccn3)CC1)[C@H]1C(=O)O[C@H](c3ccccc3)[C@H](c3ccccc3)N1[C@@H]2c1ccc(O)cc1`, the composite z-score was 0.149 in test [1]; 0.0128 in test [2]; -0.0136 in test [3]; 0.879 in test [4]; 0.186 in test [5]; 1.36 in test [6]. Moreover, the composite z-score was 0.335 in [7]; -0.0574 in test [9]; 0.0523 in test [10]; 1.55 in [11]; 2.25 in test [15]; -0.122 in test [17]. In addition, the composite z-score in [18] is 0.161; in [19], 0.679; in [20], -0.184. Moreover, the z-score in test [8] was -0.79 (inactive); in [12], 0.232 (inactive); in test [13], 1.07 (inactive); in test [14], 1.72 (inactive); in test [16], 1.48 (inactive).
As to `COC(=O)c1cn(C[C@@H](Cc2ccccc2)NC(=O)N[C@H](CO)CCc2oc(C(C)=O)c(C(=O)OC)c2C(=O)OC)nn1`, the composite z-score in test [1] was -0.695; in test [2], 0.603; in test [3] it was -0.0602; in test [4] it was 0.757; in test [5], 0.5; in test [6] it was 0.165. In addition, the composite z-score in test [7] is 1.21; in test [9], 0.232; in test [10], 0.0274; in test [11], 0.999; in test [15], 0.985; in test [17] it was -0.147. Besides, the results for the composite z-score in [18], in test [19] and in [20] were 0.921, 1.06 and 0.084, respectively. Also, the z-score in test [8] is -0.776 (inactive); in [12], 0.0017 (inactive); in test [13], -0.814 (inactive); in test [14], -0.338 (inactive); in [16], 1.01 (inactive).

For the origin of these results see PubChem BioAssay.
